Screens deposited in PubChem BioAssay by several laboratories.
MRP resist rev = compounds reversing MRP-mediated drug resistance | actives 0.04% (n = 85,000) | differential viability (reversal), % at 10 µM | AID 602 | H69AR cells + 2 uM doxorubicin, CellTiter-Glo, 72 h;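 active means viability drop by adding the cancer drug above about 55%, with treated viability meeting a 40% cutoff, limit read from the data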;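 further: viability without doxorubicin minus viability with 2 µM doxorubicin for each compound; larger differential means the compound sensitizes cells more to doxorubicin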
MRP1 act = MRP-1 activation; H69AR cells + doxorubicin, viability rescue, CellTiter-Glo; viability increase, % at 10 µM; actives 0.61% (n = 140,000); AID 799;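 active means viability gain under doxorubicin at or above a set limit, the compound median plus 3 SD, cut at about 4.7% in these data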;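 further: MRP-1 overexpressing cells given doxorubicin 25 µM after compound pretreatment; 18-22 h compound pretreatment then 72 h with doxorubicin before readout; 0% = doxorubicin-only wells and 100% = vehicle-treated cells without doxorubicin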
Smad3 FoxH1 inh = blocks human Smad3 binding to FoxH1 peptide; P84022; TR-FRET Smad3/Dy647-FoxH1 peptide binding, europium anti-His; inhibition, % at 25 µM; actives 0.29% (n = 88,000); AID 630;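 active means compounds that reduce the energy-transfer binding signal between the protein and its labelled peptide by more than half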;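 further: 0% = Smad3 plus labelled peptide maximal FRET and 100% = peptide-only background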
Target sequence (P84022 whole entry, looked up): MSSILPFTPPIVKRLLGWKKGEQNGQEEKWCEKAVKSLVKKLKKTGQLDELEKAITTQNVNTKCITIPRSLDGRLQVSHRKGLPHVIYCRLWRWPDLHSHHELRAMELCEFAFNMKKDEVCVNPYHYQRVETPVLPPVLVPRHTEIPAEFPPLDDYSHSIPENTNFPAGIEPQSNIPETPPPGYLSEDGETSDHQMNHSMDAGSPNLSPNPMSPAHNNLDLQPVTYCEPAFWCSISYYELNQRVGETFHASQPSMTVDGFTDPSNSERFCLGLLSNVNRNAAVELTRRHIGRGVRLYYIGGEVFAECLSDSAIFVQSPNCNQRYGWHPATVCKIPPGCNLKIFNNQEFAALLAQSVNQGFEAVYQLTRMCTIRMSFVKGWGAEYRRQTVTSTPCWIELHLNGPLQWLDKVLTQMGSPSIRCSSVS
Candida biofilm = kills Candida albicans biofilms; inhibition, % at 6 µM; actives 0.14% (n = 85,000); C. albicans biofilm + clotrimazole, Alamar Blue; AID 834;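 active means inhibition above 20%; inactive means inhibition below 20%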;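 further: preformed 24 hr biofilms exposed to compound for 48 hr; 0% = biofilm without compound and 100% = blank killed by clotrimazole plus chlorhexidine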
* = called active by the depositor; x = no result given; [ ] = another dose, or the depositor's remark. Shown are actives, neighbours in structure and some others; about 0.83% of the full set was active somewhere.

SMILES | MRP resist rev | MRP1 act | Smad3 FoxH1 inh | Candida biofilm
Cn1c(C(=O)NCc2ccccc2)cc2oc3ccccc3c21 | 13 | 5.2* | 3 | 4
CC1=CC(=O)CC(C)(C)[C@]1(O)/C=C/C(C)=C/C(=O)O | x | x | 2 | x
COc1cc2[nH]c(=O)n(CCC(=O)NC3CCCC3)c(=O)c2cc1OC | -12 | 0 | -9 | -1
COc1ccc(Cc2nnc(-c3cccc(C)c3)o2)cc1OC | 19 | 1 | 0 | 24*
Cc1ccc(C(C)C)c(OCc2nc(-c3nonc3N)no2)c1 | 9 | 6.4* | 0 | 20
COc1ccc(N(CC(=O)O)N=O)cc1 | x | x | 20 | x
O=C(O)CC(CC(=O)O)C(=O)O | x | x | 2 | x
COc1ccc(CC(=O)Nc2cccc(-c3nnc(-c4cccc(C)c4)o3)c2)cc1OC | 6 | 1 | 5 | 2
Cc1nc[nH]c(=O)c1Br | x | -2 | x | x
O=C1CCCC2=C1C1(O)C(=O)c3ccccc3C1(O)O2 (stereo not drawn) | 7 | -2 | 66* | 2
COc1cccc(CSCC(=O)O)c1 | x | x | -1 | x
CCCCCCC(=O)Nc1ccc(C(=O)N/N=C/c2cccnc2)cc1 | x | 9.9* | x | x
COc1ccc(-n2c(SC3CCOC3=O)nc3ccccc32)cc1 (stereo not drawn) | -4 | 2 | -12 | 0
CC(C)[C@@H](C(=O)O)N1C(=O)c2ccccc2C1=O | x | x | -3 | x
N/C(=N\N=C\c1ccc2c(c1)OCO2)c1nonc1N | x | 5.6* | x | x
O=C(Nc1ccc(Oc2ccccc2)cc1)c1cnc2n(c1=O)CCS2 | 5 | 6.0* | -1 | 12
Cc1occc1C(=O)NNC(=O)Nc1ccc(Cl)c(Cl)c1 | x | 4.9* | x | x
COc1ccc(NC(=O)Cn2cc(C(=O)c3ccco3)c3ccccc32)cc1 | 12 | 6.7* | 12 | 6
Cc1cccc2sc(NC(=O)Cn3cccc3)nc12 | 3 | -2 | 6 | 4
Cc1onc(-c2c(F)cccc2Cl)c1C(=O)Nc1sc2c(c1C#N)CCC(C(C)(C)C)C2 (stereo not drawn) | 0 | 11* | 6 | 7
COc1ccc(C(=O)NCCn2cc(SCC(=O)Nc3nnc(C)s3)c3ccccc32)cc1 | -35 | 7.9* | -4 | 5
Cc1ccc(OCc2nnc(SCC(=O)Nc3cccc4ccccc34)n2-c2ccccc2)cc1 | -19 | 6.3* | 2 | 6
Cc1noc(/C=C/N(C)C)c1S(=O)(=O)N1CCCC(C(=O)N2CCCCC2)C1 (stereo not drawn) | 9 | 1 | 12 | 16
CCOC(=O)Cc1csc(NC(=S)NC(=O)C(C)(C)C)n1 | x | 13* | x | x
Cc1ccc(C)c2[nH]c(=O)c(CN(Cc3ccco3)S(=O)(=O)c3ccc4c(c3)OCCO4)cc12 | -9 | 5.4* | 8 | 2
SMILES | MRP resist rev | MRP1 act | Smad3 FoxH1 inh | Candida biofilm
Cc1csc(NC(=O)c2nc3nc(C)cc(C)n3n2)n1 | -3 | -2 | 0 | 3
CC1=C(C(=O)Nc2ccccc2C)C(c2ccc(C)o2)N2C(=O)CSC2=N1 (stereo not drawn) | 3 | 7.3* | 2 | 5
CC(C)CCNC(=O)C(c1cccnc1)N(CCc1ccccc1)C(=O)Cn1nnc2ccccc21 (stereo not drawn) | 0 | -2 | 55* | 11
N#CC(C#N)=NNc1ccc(S(=O)(=O)N2CCCC2)cc1 | x | 5.1* | x | x
O=C1CCCC(O)=C1N=Nc1ccc2c(c1)OCO2 | x | 7.7* | x | x
CC(C)Cn1c(N)c(C(=O)CSc2nnnn2-c2ccc(Cl)cc2)c(=O)n(C)c1=O | -10 | x | 4 | 4
Cc1noc(C)c1S(=O)(=O)N1CCC(C(=O)N2CCC(N3CCCCC3)CC2)CC1 | 12 | -1 | 6 | 22*
CN(C)CCCN1CCC2(CCC(C(C)(C)C)CC2)CC1 | x | x | 8 | x
CSc1nc2ccccc2s1 | x | -2 | x | x
Cc1nc2ccccc2c(=O)n1/N=C/c1c(O)ccc2oc3c(c12)CCCC3 | -14 | 5.9* | 2 | 8
N=c1sc2ccccc2n1CCS (tested in a mixture with another compound) | x | x | 25 | x
CSC1(SC2=NCCN2)SC2(NCCN2)S1 | x | x | 81* | x
CC(=O)c1ccc(N2CCN(c3ncc(C(F)(F)F)cc3Cl)CC2)cc1 | 18 | 4 | 8 | 3
CCOc1ccccc1Nc1nc(N)nc(CN(C)C2CCCCC2)n1 | 80* | -4 | -6 | 11
O=C(Cn1c(COc2ccccc2)nc2ccccc21)Nc1cc(Cl)ccc1Cl | x | -3 | x | x
CC(=O)NN1C(=O)/C(=C\c2ccc(C)cc2)SC1=S | x | 11* | x | x
C=CCOc1c(CNc2ccc(C(=O)O)cc2)cccc1OCC | x | 6.7* | x | x
Cc1noc(/C=C/N(C)C)c1S(=O)(=O)N1CCCC(C(=O)NCc2ccc(Cl)cc2)C1 (stereo not drawn) | 11 | 4.9* | 15 | 7
Cc1cccn2c(=O)c3cc(C(=O)Nc4ccc(N(C)C)cc4)n(C)c3nc12 | -2 | x | 63*[fluorescence artefact?] | 14
CC(C)(C)OC(=O)[C@H]([C@@H]1N[C@@H](C(=O)O)C(C)(C)S1)N1C(=O)c2ccccc2C1=O | x | x | -7 | x
CC(=O)N1CCN=C1SCc1ccc(Br)cc1 | 10 | 9.4* | 4 | 24*
O=C(Nc1cccnc1)c1c(F)c(F)c(F)c(F)c1F | 1 | -2 | -9 | 23*
Cc1ccc(N=C(NOCc2ccc(Cl)cc2Cl)c2nonc2N)c(C)c1 | 57* | -3 | 10 | 6
N#Cc1ccc(NC(=O)c2cc3cc4c5c(c3oc2=N)CCCN5CCC4)cc1 | -6 | x | 11 | 10
O=C1CSC(=S)N1N=C1CCCCCC1 | x | 5.9* | x | x
SMILES | MRP resist rev | MRP1 act | Smad3 FoxH1 inh | Candida biofilm
O=C(O)CSc1n[nH]c(=O)[nH]c1=O | x | x | -19 | x
CC1CCC/C(=C(\C#N)c2nc(-c3cc4ccccc4oc3=O)cs2)C1 (stereo not drawn) | x | 5.2* | x | x
CC(C)OC(=O)CSc1nnc2n1C(C)(C)Cc1ccccc1-2 | x | 181* | -7 | 0
COc1cc2[nH]c(=O)n(Cc3ccc(C(=O)NC4CCCC4)cc3)c(=O)c2cc1OC | -32 | -2 | -2 | 24*
C[C@@]12CC[C@@H]3[C@H](CC=C4C[C@@H](O)CC[C@@]43C)[C@H]1CC[C@H]2N(CCO)CCO | x | x | 1 | x
Cc1noc(C)c1COC(=O)c1cccnc1SCC(=O)Nc1ccc2c(c1)OCO2 | 10 | -2 | 51* | 7
COc1ccc(-c2cc3nc(C)cc(C)n3n2)c(OC)c1 | -11 | x | 5 | 2
Nc1nc2c(ncn2[C@@H]2CC[C@@H](CO)O2)c(=O)n1C(=O)c1ccccc1 | x | x | 1 | x
Cc1noc(/C=C/N(C)C)c1S(=O)(=O)N1CCCC(C(=O)NCc2ccc(F)cc2)C1 (stereo not drawn) | 8 | 12* | -13 | 7
Cc1ccc(C)c(NC(=O)NCc2ccc(Cl)cc2)c1 | x | x | 4 | x
O=C1c2ccccc2NC(c2ccccc2)N1Cc1ccco1 (stereo not drawn) | 3 | -4 | 7 | 37*
CCc1ccc2[nH]c(=O)c(CN(Cc3ccco3)S(=O)(=O)c3ccc4c(c3)OCCO4)cc2c1 | -4 | -4 | -1 | 1
C[N+](C)(C)c1ccc([C@H](N)C(=O)O)cc1 | x | x | -1 | x
